Only some compounds are listed: those with a hit (about 9.4% of all), similar ones and a draw of the others.
Rab9 prom act – activators of Rab9 promoter; Potency, µM (series often up to 9.22 µM), inactives show at the highest dose activation, negative = inhibition, most hits filed as activators; AID 485297; Huh7 Rab9 promoter-luciferase reporter, luminescence, 24 h; 320,000 compounds, 2.8% hits; also: % of control where 0% means no effect; nearly all actives have a fitted effect of over 60% in size
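Using Huh7 cells stably transfected with Rab9 promoter–luciferase, compounds were incubated 24 h at 37 °C, 5% CO2; luciferase luminescence was read 10 min after reagent addition.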
SMN2 splice enh – enhancers of SMN2 splice variant expression. HEK293 SMN2-luciferase splicing reporter, luminescence, 30-36 h. Potency, µM (top dose mostly 46.1 µM), for inactives: top-dose activity change, positive = activation, usual class: activators. 210,000 compounds, 2.8% hits; also: % of control where 0% means no effect; nearly all actives have a fitted effect of over 55% in size
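qHTS luciferase splicing reporter: luminescence rises when SMN2 exon 7 is included in transfected HEK293 cells. Compound exposure lasted 30-36 h at 37C, with 4.5 mM final sodium butyrate as control, followed by a ONE-Glo read.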
FLuc counter – firefly luciferase modulation, counter-screen for miR-21 project | purified FLuc, Km substrates, luminescence inhibition | Potency, µM (titrated, usually from 57.5 µM), for inactives: top-dose activity change, negative = inhibition, most hits filed as inhibitors | 360,000 compounds, 6.9% hits;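 also: plate controls were vehicle for no effect and reference inhibitor for full effect; nearly all actives have a fitted effect of over 55% in size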
Target sequence (P08659 whole entry, looked up): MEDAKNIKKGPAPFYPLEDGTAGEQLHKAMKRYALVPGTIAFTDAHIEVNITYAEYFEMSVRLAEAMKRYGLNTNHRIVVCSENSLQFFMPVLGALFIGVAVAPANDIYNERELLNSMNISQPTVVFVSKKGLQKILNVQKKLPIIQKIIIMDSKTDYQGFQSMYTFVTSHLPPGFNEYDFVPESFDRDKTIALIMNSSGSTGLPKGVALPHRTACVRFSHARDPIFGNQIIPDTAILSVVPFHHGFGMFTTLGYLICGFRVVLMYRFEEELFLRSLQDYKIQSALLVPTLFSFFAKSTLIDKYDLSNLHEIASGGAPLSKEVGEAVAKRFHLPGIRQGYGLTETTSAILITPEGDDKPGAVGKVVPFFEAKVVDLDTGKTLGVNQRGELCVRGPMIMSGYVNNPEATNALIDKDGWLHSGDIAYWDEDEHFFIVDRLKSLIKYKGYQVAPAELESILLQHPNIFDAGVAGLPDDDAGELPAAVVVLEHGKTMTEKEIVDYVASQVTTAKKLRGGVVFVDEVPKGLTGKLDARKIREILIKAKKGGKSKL
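Purified P. pyralis luciferase (10nM final) with 10uM D-luciferin and 10uM ATP (Km levels) in 50mM Tris acetate pH 7.5, 10mM Mg acetate, 0.01% Tween-20, 0.05% BSA; qHTS 6-point titration, ~60 µM downward; luminescence read.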
ELG1 DNA repair – blocks ELG1-dependent DNA repair in HEK293T cells. 330,000 compounds, 2.3% hits. HEK293T ELG1-luciferase reporter, luminescence, 16 h; DNA damage induced by 5-fluorouridine. Potency, µM (titrated, usually from 46.1 µM), for inactives: top-dose activity change, negative = inhibition, most hits filed as inhibitors; also: % is scaled to controls: 0 for no effect and ±100 for the full control effect; nearly all actives have a fitted effect of over 55% in size
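Luminescence from the luciferase reporter, measured 30 min after ONE-Glo reagent at room temperature, was the read-out. Beforehand, 2,000 cells per well were exposed for 16 hr at 37 °C to 5-fluorouridine together with compound or vehicle.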
NPC1 prom act – NPC1 promoter activation | Huh7 NPC1 promoter luciferase reporter, 24 h | Potency, µM (top dose mostly 9.22 µM), inactives show top-dose activation, usual class: activators | 320,000 compounds, 2.4% hits | AID 485313; also: % of control where 0% means no effect; nearly all actives have a fitted effect of over 60% in size
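In 1536-well qHTS, Huh7 cells harboring an NPC1 promoter–luciferase construct received compound for 24 h; activation was quantified by luminescence following luciferase reagent addition.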
ELG1 genotoxic – genotoxicity induction in ELG1-luciferase HEK293T cells | Potency, µM (titrated, usually from 46 µM), for inactives: at the highest dose activity change, positive = activation, most hits filed as activators | 330,000 compounds, 1.3% hits | HEK293T ELG1-luciferase reporter, luminescence, 16 h; also: % of control where 0% means no effect; nearly all actives have a fitted effect of over 60% in size
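Cells (2,000/well) expressing the ELG1-luciferase fusion are dosed by pin tool and kept 16 hr at 37 °C, 5% CO2. Signal comes from ONE-Glo luciferase reagent after 30 min at room temperature.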
Starred values were filed as active, the others as inactive; ? = inconclusive; · = not tested or not shown; ! = a repeat was not active; [ ] = dose if it differs, or a comment. Calls follow the shape of the dose curve; as a rule, active = well fitted curve in the direction sought with a large enough effect; inconclusive = small, poorly fitted or top-dose-only effect, or another doubt; inactive = no such curve, though single readings can be large; an effect the other way counts as inactive or inconclusive. Potency is read from the fitted curve at half-maximal effect.

SMILES	Rab9 prom act	SMN2 splice enh	FLuc counter	ELG1 DNA repair	NPC1 prom act	ELG1 genotoxic
CCCC(=O)Nc1nnc(S(=O)(=O)N2CCCC2)s1	-1%	·	-1%	5%	-9%	-1%
CC(=O)Nc1ccc(NC(=O)c2ccccc2CCc2ccccc2)cc1	-4%	32µM*	-2%	-18%	1%	-6%
Cc1ccc2c(c1)-c1nc3ccccc3cc1C2=NC1CCCCC1	3.5µM*	6.3µM*	11µM*	?	?	?
COc1ccc(/C(C)=N/NC(=O)c2ccc(NS(=O)(=O)c3cccs3)cc2)cc1	-3%	·	21µM*	24%	2%	2%
COc1ccccc1N(C)S(=O)(=O)c1ccc(C(=O)N2CCCc3ccccc32)cc1	-2%	·	0%	15µM*	-6%	-15%
Cc1ncc(COC(=O)C(C)C)c2cc(C(=O)Nc3ccccc3C(F)(F)F)c(=O)oc12	·	·	3%	·	·	·
COc1ccc(C(=O)Nc2nnc(S(=O)(=O)N3CCC(C)CC3)s2)cc1OC	-2%	·	3.4µM*!	4%	-1%	-1%
Cc1cccc(NC(=O)CSCC(=O)N=c2sccn2C)c1	-2%	·	-5%	-2%	6%	3%
Cc1ccn2c(CCc3nnc4cc(C)ccn34)nnc2c1	·	-7%[9.22 µM]	·	·	·	·
O=C(N[C@@]1(C(=O)O)C[C@@H]1c1ccccc1)c1ccccc1	·	-14%[9.22 µM]	·	·	·	·
CC1=C(C(=O)Nc2ccc(CC(=O)NCc3ccccc3C)cc2)SCCO1	?	·	2.4µM*	?	17%	?
Clc1ccc(-c2cn3c(n2)-c2ccccc2C3)cc1Cl	2.5µM*	1µM*	0.85µM*	?	3.5µM*	?
Cc1cc(C(=O)Nc2nnc(C3CCCCC3)s2)cs1	1.6µM*	13%	-7%[2.3 µM]	?	?	?
COc1cccc(C(=O)N2CCN(C(=O)COc3ccc4ccccc4c3)CC2)c1	-2%	·	6µM*	?	-5%	-24%
Cc1ccc(-c2nc(NC(=O)CSc3nnc4scc(-c5ccccc5)n34)ns2)cc1	-32%	·	-2%	12µM*	-15%	-12%
O=C(c1cc(-c2cccc(O)c2)on1)N1CCCCC1	?	?	3µM*	?	?	3.7µM*
Cc1ccc(S(=O)(=O)Nc2ccc(-c3cn4ccc(C)cc4n3)cc2)cc1	12%	·	?	-29%	-2%	-4%
O=C(N/N=C/c1cc(Br)c(O)c(Br)c1)c1cccnc1	1%	·	-14%	-3%	0%	-1%
O=C(/C=C/Nc1cccc(C(F)(F)F)c1)c1ccc(Oc2ncccn2)cc1	?	-10%	12µM*	23%	?	0%
CCOc1ccc2nc(SCCNS(=O)(=O)c3ccccc3)sc2c1	0%	-42%	?	?	-1%	1%
CCOC(=O)/C(=N\Nc1ccc(OC)cc1)c1csc(Nc2ccccc2)n1	-3%	2%	9.5µM*	16µM*	1%	11%
Cc1ccccc1CNC(=O)c1ccc(CSc2nc3cccnc3n2Cc2ccccc2)cc1	·	·	1%	·	·	·
COc1ccc(CNC(=O)c2cc3ccccc3oc2=O)cc1	-1%	·	?	0%	-5%	0%
COc1ccc2c(c1)OC[C@H]1[C@H]2N2C(=O)CN(CCc3c[nH]c4ccccc34)C(=O)[C@@]2(C)[C@H]1c1ccccc1	-5%	·	7%	5.8µM*	1%	-2%
CN(C)C(=O)c1ccc(NC(=O)c2cncc(Br)c2)cc1	22%	?	?	?	17%	-4%
SMILES	Rab9 prom act	SMN2 splice enh	FLuc counter	ELG1 DNA repair	NPC1 prom act	ELG1 genotoxic
Cc1nnc(N/N=C/c2ccc(-c3ccc(Br)cc3)o2)n1N	14%	-23%	?	2%	-1%	3%
Cn1c(=O)n(C)c2cc(C(=O)O)ccc21	4%	13%	3%	2%	-2%	-1%
NNC(=O)Cn1c(COc2ccc(Cl)cc2)nc2ccccc21	2%	6%	12µM*	?	-5%	5%
CC[C@]12c3[nH]c4ccc(Cl)cc4c3CCN1C(=O)[C@@H](CC(=O)NCc1cccc(C(F)(F)F)c1)C[C@@H]2C(=O)N1CCN(C(=O)C2CC2)CC1	·	·	·	?	·	-14%
O=C1c2ccccc2C(=O)N1CCOc1cccc(Br)c1	?	·	11µM*	?	28%	?
CC(=O)N1CCN(Cc2nc3cc(NC(=O)c4cccc(Br)c4)ccc3n2C)CC1	?	·	-19%	8.2µM*	-9%	-1%
COc1ccc2[nH]c(=O)c(CN(Cc3cccs3)C(=S)Nc3cccc(C)c3)cc2c1	-8%	-44%	0%	5.8µM*	-8%	-3%
Cc1cc(C)cc(-n2c(SCC(N)=O)nc3c(oc4ccccc43)c2=O)c1	·	0%	1%	·	·	·
C=CCOc1ccc(/C=N/NC(=O)c2cc3c(OC)cc(OC)cc3[nH]2)cc1	7%	·	?	?	4%	-10%
O=C(NC1=NCCS1)c1ccc(Cl)cc1	2µM*	·	11µM*	?	1.6µM*	10µM*
Cc1cccc(-c2cc(C(=O)NCc3ccccn3)c3ccccc3n2)c1	17%	12%	8.5µM*	16µM*	9%	-2%
COc1ccccc1CNC(=O)CN1N=C(c2ccccc2)CCC1=O	·	·	1%	·	·	·
CCCC(=O)N1CCN(c2ccc(NC(=S)NC(=O)c3cccc(C)c3)cc2)CC1	-17%	-51%	1%	16µM*	-9%	-11%
COc1ccccc1CNC(=O)C1CCCN(c2nc3ccccc3n3cccc23)C1 (configuration not stated)	·	·	-6%	·	·	·
COc1ccc(C2(c3ccc(OC)cc3)NC(=O)N(CC(=O)Nc3ccccc3)C2=O)cc1	-4%	·	2%	?	1%	-12%
C=CCn1c(=O)c(C(=O)Nc2ccccc2O)c(O)c2ccccc21	7%	3%	?	?	2%	1%
COc1cccc(NC(=O)CN(C)C(=O)c2c(C)noc2C)c1	8%	·	-1%	8%	0%	3%
Cc1ccc2nc(COc3ccc(Cl)cc3)cc(=O)n2c1	1.3µM*	13µM*	?	?	3.5µM*	23%
Cc1ccc(CNC(=O)CCC(=O)N2CC3CCCN3c3ccccc32)cc1 (configuration not stated)	·	·	0%	·	·	·

High-throughput results (PubChem BioAssay)
